# Experimental data from PubChem BioAssay (NCI).
# The panel holds about 83,000 compounds, 20% with a hit somewhere; the sample as a whole holds those more often.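 Percent growth is the endpoint: 0 to 100 indicates growth inhibition (40 means 60% inhibition), 0 means no net growth, and negative values indicate cell death.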 A number with no mark means an inactive call. The source made the active and inactive calls. How the source made its calls: active means growth percent below 10; inactive means the rest.
# Columns and labels:
# Assay in all cases: NCI-60 one-dose screen, 48 h (100 = growth as untreated, 0 = no growth, -100 = all killed)
# SK-MEL-2 melanoma = settings: 10 µM unless noted
# SN12C renal = settings: 10 µM unless noted
# UO-31 renal = settings: 10 µM unless noted
# TK-10 renal = settings: 10 µM unless noted
# ACHN renal = settings: 10 µM unless noted
# CAKI-1 renal = settings: 10 µM unless noted
# A498 renal = settings: 10 µM unless noted
# MOLT-4 leukemia = settings: 10 µM unless noted
# CCRF-CEM leukemia = settings: 10 µM
Structure (SMILES),growth (SK-MEL-2 melanoma),growth (SN12C renal),growth (UO-31 renal),growth (TK-10 renal),growth (ACHN renal),growth (CAKI-1 renal),growth (A498 renal),growth (MOLT-4 leukemia),growth (CCRF-CEM leukemia)
O=C(CCC(=O)N(CCO)CCO)N(CCO)CCO,102%,106%,86%,99.5%,107%,93.3%,120%,90.8%,–
CSc1nc(N)n2nccc2n1,115%,96.8%,65.4%,99.8%,112%,70.6%,109%,98.9%,–
CN(C)CCOC(=O)C(C)(C)C,103%,102%,89.9%,102%,98.1%,105%,103%,95.9%,–
CC1CCCCC[N+]12CCCC2 (stereo not drawn),101%,101%,88.8%,100%,101%,98.7%,109%,99.2%,–
CN(CCC#N)c1ccc(/C=C(\C#N)c2cccc(C(F)(F)F)c2)cc1,51%,72.1%,53.4%,69.3%,76.1%,49.8%,74.1%,53.8%,–
COc1ccc(-c2nnc(SCC(=O)Nc3ccc(C(=O)/C=C/c4cc(OC)c(OC)c(OC)c4)cc3)n2-c2ccccc2)cc1OC,-26.1% [100 µM] (active),31.8% [100 µM],67.5% [100 µM],-42.5% [100 µM] (active),1.79% [100 µM] (active),1.67% [100 µM] (active),-69.7% [100 µM] (active),44.5% [100 µM],–
COc1cc2c(c3c1c(=O)c1cccc(F)c1n3C)C=CC(C)(C)O2,113%,64.3%,-26.5% (active),95.2%,47.9%,-64% (active),90%,85.2%,–
O=C1C(Br)=CC2C1C1C3CCC3C2(Br)C12OCCO2 (stereo not drawn),21.7%,41.8%,62%,28.8%,32.5%,-19.3% (active),52.4%,15.7%,-3.12% (active)
O=C(CCl)NC1c2ccccc2Oc2ccccc21,63%,81.1%,92.1%,84.4%,72.4%,64.6%,97.3%,62.6%,–
CCOc1ccc(N(C)c2ccc(/C=C/C3=[N+](C)c4ccccc4C3(C)C)cc2)cc1,-45.9% (active),2.99% (active),3.71% (active),-16.1% (active),-95.9% (active),-2.85% (active),42.6%,-25.4% (active),–
O=CN/N=C/c1ccc(Cl)c([N+](=O)[O-])c1,41.1%,21.2%,80.1%,8.5% (active),44.2%,41.1%,56%,20.6%,15.3%
CC(=O)O.[In],98.4%,109%,88.4%,100%,104%,–,112%,99.9%,85.4%
CCn1cnc(C[C@H](NC(=O)[C@@H](NC(=O)Nc2cc(C(F)(F)F)cc(C(F)(F)F)c2)C(C)C)C(=O)OC)c1,-86% [100 µM] (active),-86.8% [100 µM] (active),-97% [100 µM] (active),-98.7% [100 µM] (active),-98.7% [100 µM] (active),–,-89.5% [100 µM] (active),-54.9% [100 µM] (active),–
[N-]=[N+]=Nc1ncc(-c2ccc(C(F)(F)F)cc2)c(NC2CCCCCC2)n1,5.91% [100 µM] (active),42.5% [100 µM],22.1% [100 µM],–,26.8% [100 µM],-14.6% [100 µM] (active),32.9% [100 µM],16.9% [100 µM],–
CSCc1ncc(-c2ccc(C(F)(F)F)cc2)c(NC2CCCCCC2)n1,57.5% [25 µM],83.2% [25 µM],51.9% [25 µM],97% [25 µM],77.9% [25 µM],25.1% [25 µM],–,23% [25 µM],–
O=C(O)COc1ccc([N+](=O)[O-])cc1Cl,107%,88.7%,105%,103%,102%,–,115%,99.2%,88.8%
CC(=O)Nc1ccc(S(=O)(=O)Cl)cc1,111%,94.5%,97.2%,100%,113%,–,101%,104%,90.9%
CCN(CC)CCOC(=O)c1cccnc1,91.1%,96.2%,86.2%,–,99.3%,99.6%,62.5%,94.2%,–
NC(CSC(c1ccccc1)(c1ccccc1)c1ccccc1)C(=O)NCC(=O)O (stereo not drawn),38.3%,70.7%,84.4%,98.8%,88.4%,–,65%,83.7%,53.5%
Br/C(=N\Nc1nn[nH]n1)c1ccccc1,90.9%,98.7%,78.6%,–,92.7%,92.5%,114%,105%,–
CCC(C)(CC)c1ccc(O)c(C)c1,82.2%,102%,102%,–,106%,109%,100%,106%,–
CCOC(=O)C(C)C(C)(O)c1ccccc1 (stereo not drawn),97.7%,98.2%,78.5%,–,111%,109%,91.5%,95.4%,–
O=C(NC(=S)NNC(=S)NNc1ccccc1)c1ccccc1,24.2%,25.7%,54%,–,70.7%,55.9%,–,39.3%,–
CCCCCCCCCCCCOC(=N)N(C)C,95.8%,101%,91%,–,93.6%,80.7%,103%,93.5%,–
COC(=O)C(N)CC(C)C (stereo not drawn),101%,17.6%,90.5%,–,97.4%,99.7%,105%,91.9%,–
CC(=O)NCCN,115%,104%,98.4%,109%,97.2%,84.7%,–,102%,–
